High-throughput results: PubChem, National Center for Advancing Translational Sciences (NCATS)
GLP1R inv ag: qHTS of GLP-1 Receptor Inverse Agonists (Inhibition Mode) | Glucagon-like peptide 1 receptor (Homo sapiens), P43220 | HEK293 GLP-1R CRE-luciferase, luminescence, 24 h; GLP-1R form is constitutively active | Potency, µM (series often up to 38.3 µM), for inactives: at the highest dose activity change, negative = inhibition, actives largely listed as inhibitors | 410,000 tested, 1.6% active; further: on the % scale 0 is the no-effect control and ±100 the full control effect; nearly all actives have a fitted effect of over 55% in size
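Constitutively active GLP-1R drives a cAMP-responsive luciferase in stably transfected HEK293 cells; test compounds are added after overnight (12 h) attachment and left 24 hr, and signal loss in luminescence marks inhibition.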
GLP-1R agonist: qHTS of GLP-1 Receptor Agonists | Glucagon-like peptide 1 receptor (Homo sapiens), P43220 | HEK293 GLP-1R CRE-luciferase, luminescence, 4-6 h; cells express a hypersensitive GLP-1R form | Potency, µM (titrated, usually from 45.6 µM), for inactives: at the highest dose activation, hits mostly activators | 380,000 tested, 0.007% active; further: % of control where 0% means no effect
ClpP mod: qHTS Assay for Activators of ClpP | AID 651965, 2013 | purified B. subtilis ClpP, FRET peptide cleavage, 20 min | 340,000 tested, 1.9% active | Potency, µM (highest dose often 57.5 µM), inactives show at the highest dose activity change, negative = active | ATP-dependent Clp protease proteolytic subunit (Bacillus subtilis (strain 168)), P80244; active means well fitted falling curve with a large enough effect; inconclusive means small, poorly fitted or top-dose-only effect; inactive means no such curve, though single readings can be large or run the other way; further: the source files actives as falling curves though it sought activators and does not explain the sign; nearly all actives have a fitted effect of over 65% in size
Target sequence (P80244 whole entry, looked up): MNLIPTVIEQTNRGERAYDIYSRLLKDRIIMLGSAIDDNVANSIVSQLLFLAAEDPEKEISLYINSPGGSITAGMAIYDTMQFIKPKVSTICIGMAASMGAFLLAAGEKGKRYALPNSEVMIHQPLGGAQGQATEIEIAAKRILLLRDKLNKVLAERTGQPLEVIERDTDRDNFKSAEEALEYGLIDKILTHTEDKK
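ClpP 10 microg/mL final, pH 8 Tris/KCl buffer with BSA, glycerol, Tween-20; compound pinned in; FRET-FV substrate; RT 20 min; Ex320/Em430; ΔFRET vs ADEP 5.8 microM, DMSO, no enzyme.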
HEK293 tox: qHTS of GLP-1 Receptor Inverse Agonists: Cytotox Screen. Potency, µM (titrated, usually from 38.3 µM), for inactives: at the highest dose activity change, negative = inhibition, most hits filed as inhibitors. HEK293 cAMP-luciferase reporter cells, luminescence, 24 h. AID 624418, 2012. 410,000 tested, 0.13% active;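 further: loss of luciferase light is scored as toxicity; on the % scale 0 is the no-effect control and ±100 the full control effect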
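Seeding density was 200 cells/uL; after overnight-length (12 h) culture, 23 nL compounds went on for 24 h at 37 °C. Readout used a luciferase detection reagent, luminescence taken after 12 min at room temperature.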
An asterisk follows results filed as active; u = inconclusive; x = no result given. Shown are actives, neighbours in structure and some others; about 3.2% of the full set was active somewhere. Unless noted, the call rests on the fitted dose curve; in most records, active means well fitted curve in the direction sought with a large enough effect; inconclusive means small, poorly fitted or top-dose-only effect, or another doubt; inactive means no such curve, though single readings can be large; an effect the other way counts as inactive or inconclusive. Potency means the concentration at half of the fitted maximal effect.

SMILES | GLP1R inv ag | GLP-1R agonist | ClpP mod | HEK293 tox
c1ccc(CCNc2nc(-c3ccccc3)cs2)cc1 | x | 12% | x | x
Nc1nonc1-n1nnc(C(=O)N/N=C/c2ccc(Br)cc2)c1-c1ccc2c(c1)OCO2 | -22% | -3% | 25µM* | -16%
CC(C)(C)OC(=O)N1CCC(Cc2cc(-c3cccc(Br)c3)no2)(C(=O)O)CC1 | -8% | -1% | 2% | -1%
COc1ccc(N(Cc2cccs2)C(=O)Nc2cccc(Cl)c2)cc1 | 10µM* | x | -2% | -1%
O=C(C[n+]1cccc2cccc(O)c21)c1ccc2ccccc2c1 | x | x | -1% | x
Cc1cccnc1NCc1ccc(O)c2ncccc12 | 2.8µM* | 18% | 5% | u
O=C(Nc1nn[nH]n1)c1cc(-c2ccc(Cl)c(Cl)c2Cl)nc2ccccc12 | 8% | -5% | -4% | 6%
O=C(Oc1ccc(Cl)c2cccnc12)c1cccc([N+](=O)[O-])c1 | 5µM* | 27% | 1% | u
CC1(C)C([N+](=O)[O-])C(c2ccccc2O)NC(c2ccccc2O)C1[N+](=O)[O-] (centres undefined) | 10µM* | 6% | x | 21%
COc1ccc(N2CCN(C(=O)c3ccccc3NS(=O)(=O)c3ccc(C)cc3)CC2)cc1 | 3% | 5% | 13µM* | 7%
CCOc1ccccc1C(=O)N(Cc1ccc(N(C)C)cc1)CC1CCCO1 (centres undefined) | -10% | x | 0% | -9%
COc1ccc(OC)c(-c2cc(C(=O)Nc3c(C)nn(Cc4ccccc4)c3C)no2)c1 | 0% | 23% | u | -5%
Cc1cc(NC(=S)N(Cc2ccc(Cl)cc2)Cc2ccc(C(=O)O)cc2)ccc1Cl | 8.9µM* | 0% | -1% | -9%
COC(=O)c1[nH]c2ccc(C)cc2c1NC(=O)CN1CCN(c2ccc(F)cc2)CC1 | 4µM* | 5% | -4% | -17%
Cc1ccnc(SCc2cc(=O)c(OC(=O)c3ccc(S(=O)(=O)N(C)C)cc3)co2)n1 | -3% | -14% | -20% | -24%
Cc1ccc(Nc2nc(N/N=C\c3ccc4c(c3)OCO4)nc(N3CCOCC3)n2)cc1 | 4.5µM* | 9% | x | u
COCCN1C2=C(C(=O)CC(C)(C)C2)C(c2ccc(OC)c(OC)c2)C2=C1CC(C)(C)CC2=O | 4% | 1% | 10µM* | -2%
CCOC(=O)c1ccc(NC(=O)C(=O)NCC2CCCO2)cc1 (centres undefined) | 12% | -3% | 32µM* | 12%
CCOC(=O)N1CCC(NC(=O)CSCc2nc(-c3ccc(OC)c(OC)c3)oc2C)CC1 | 0% | 0% | 8.9µM* | 8%
COc1ccc(NC(=O)CN(C)CC(=O)Nc2cccc(F)c2)cc1Cl | 10µM* | 22% | x | -14%
COc1cc(-c2nc3c(c(C)nn3-c3ccccc3)c3cc(OC)c(OC)cc23)ccc1O | 9% | 5% | 7.9µM* | 20%
Cn1nc(-c2ccccn2)nc2c(=O)n(C)c(=O)nc1-2 | 3.2µM* | -8% | 0% | u
CC(=O)Nc1ccc(S(=O)(=O)NCC2CCC(C(=O)NCCc3ccc(C)cc3)CC2)cc1 (centres undefined) | -2% | x | 0% | 1%
Cn1c(C(=O)NCc2ccccc2F)cc2oc3ccccc3c21 | u | x | 4% | -5%
Cc1nc2ccc(N)cc2c(=O)n1Cc1ccc(Cl)cc1 | 42% | 22% | 35µM* | 73%
SMILES | GLP1R inv ag | GLP-1R agonist | ClpP mod | HEK293 tox
Cc1ccc(NC(=O)Cn2c(=O)n(Cc3nc(C)no3)c(=O)c3cc4c(cc32)OCO4)c(Cl)c1 | 0% | x | 6% | -5%
CCOc1ccc(C(=O)N2CCC(c3noc(-c4ccc(S(=O)(=O)N5CCCC5)cc4)n3)CC2)cc1 | 0% | x | 1% | 0%
O=C1CC(N2CCN(c3ccccn3)CC2)C(=O)N1CC(c1ccccc1)c1ccccc1 (centres undefined) | 13µM* | -1% | 1% | 0%
Cc1ccc(S(=O)(=O)c2c(N)n(/N=C/c3ccco3)c3nc4ccccc4nc23)cc1 | 19% | 2% | 8.9µM* | 3%
CC(=O)COc1ccc2c3c(c(=O)oc2c1C)CCCCC3 | 0% | u | 25µM* | -17%
COC(=O)CC1(C(=O)OC)Oc2ccc(Br)cc2C(=O)N1c1ccc(Br)cc1Cl (centres undefined) | 10µM* | 14% | 0% | -41%
